Structures are written as SMILES. Several values for one entry are separate records, joined by “and”; a condition that tells them apart may be missing. Equal values may be shown once. Among all 16,000 compounds or so, about 40 (0.2%) were called active. Roughly 1% stayed inconclusive and do not appear here. This is one part of a sample in which actives are shown more often than they occur. Calls come from the whole dose curve; as a rule, active = well fitted activation curve with a large enough effect; inconclusive = small, poorly fitted or top-dose-only effect, or another doubt; inactive = no such curve, though single readings can be large or run the other way. Some structures have more than one record in an assay (separate samples or runs), and their calls can disagree.
% is set by controls: 0 for no effect and ±100 for the full control effect; potency is the fitted concentration of half-maximal effect.

Sequence of Rap guanine nucleotide exchange factor 4 (Homo sapiens) (Q8WZA2 whole entry, looked up): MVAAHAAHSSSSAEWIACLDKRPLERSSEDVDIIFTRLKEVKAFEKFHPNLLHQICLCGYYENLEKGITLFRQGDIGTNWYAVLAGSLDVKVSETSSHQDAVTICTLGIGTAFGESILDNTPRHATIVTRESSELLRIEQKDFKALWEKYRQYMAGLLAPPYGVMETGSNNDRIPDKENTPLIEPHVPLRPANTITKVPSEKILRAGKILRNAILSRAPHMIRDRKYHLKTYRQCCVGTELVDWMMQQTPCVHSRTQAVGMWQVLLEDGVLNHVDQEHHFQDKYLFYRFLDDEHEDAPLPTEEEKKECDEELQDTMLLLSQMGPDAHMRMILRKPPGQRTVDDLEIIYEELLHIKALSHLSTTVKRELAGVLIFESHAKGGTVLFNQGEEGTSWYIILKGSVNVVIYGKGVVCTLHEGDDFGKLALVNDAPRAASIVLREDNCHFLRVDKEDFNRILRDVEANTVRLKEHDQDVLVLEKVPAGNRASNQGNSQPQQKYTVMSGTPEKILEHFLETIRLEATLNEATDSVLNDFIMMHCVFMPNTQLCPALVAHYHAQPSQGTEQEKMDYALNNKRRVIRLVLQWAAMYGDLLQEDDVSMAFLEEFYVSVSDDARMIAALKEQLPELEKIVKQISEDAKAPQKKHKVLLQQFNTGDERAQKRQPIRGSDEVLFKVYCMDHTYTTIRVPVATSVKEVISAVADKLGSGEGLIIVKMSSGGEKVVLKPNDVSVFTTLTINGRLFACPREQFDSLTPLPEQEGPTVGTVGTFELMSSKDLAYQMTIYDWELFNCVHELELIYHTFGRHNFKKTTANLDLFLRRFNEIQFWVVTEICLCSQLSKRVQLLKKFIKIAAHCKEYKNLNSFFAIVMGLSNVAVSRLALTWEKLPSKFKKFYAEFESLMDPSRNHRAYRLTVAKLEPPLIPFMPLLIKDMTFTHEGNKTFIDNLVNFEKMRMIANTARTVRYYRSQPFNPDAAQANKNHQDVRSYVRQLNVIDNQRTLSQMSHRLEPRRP

For this test, the target named is Rap guanine nucleotide exchange factor 4 (Homo sapiens) (UniProt Q8WZA2). The test can be described thus: Validation qHTS for agonist of cAMP-regulated guanine nucleotide exchange factor 4 (EPAC2).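 For activation: exchange makes BODIPY-GDP fluorescence drop when released from Rap1B; series mostly up to about 150 µM.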 As to conditions: EPAC2 Rap1B BODIPY-GDP exchange, fluorescence; activation: active compounds read high. In a few lines:
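Signal normalized against 6.5 mM cAMP as agonist control. Mix of EPAC2 (100 nM), RAP1B-BODIPY-GDP (250 nM) and GDP (50 uM) was read kinetically at 480/540 nm, every 5 min over 30 min, after 5 min room-temperature incubation with compound.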
In general terms: Quantitative high-throughput screening tests each substance at several concentrations.
Turning to `O=C(CNC(=O)c1cccnc1)c1ccc(F)cc1`, the activation is -17.4% (inactive).

Take `CCN(CC)CCCC(C)Nc1cc(/C=C/c2ccccc2Cl)nc2cc(Cl)ccc12` (stereo not given): the activation was 16.5% (inactive).

`O=c1oc2c(O)c(O)cc3c(=O)oc4c(O)c(O)cc1c4c23`: the Potency is 126 µM (active) and the activation is 0.203% (inactive).

Take `CSc1nnc(CNC(=O)c2c(-c3ccccc3)noc2C)n1-c1ccc(F)cc1`: the activation is -0.342% (inactive).

Turning to `[C-]#[N+]c1cc(-c2ccncc2)c(C)[nH]c1=O`, the activation was -4.45% (inactive).

With `COc1cccc(Cn2c(=O)c(C)nc3cnc(N4CCOCC4)nc32)c1`, the activation is 1.39% (inactive).

Consider `OCCN(CCO)c1ccc(/C=C/c2ccnc3ccccc23)cc1`, for which the activation is -44.7% (inactive).

In the case of `CNc1ccnc(-c2cccc(NS(C)(=O)=O)c2)n1`, the activation is 1.54% (inactive).

Take `Oc1cc(-c2nc3ccccc3s2)cc2c1OCCN(Cc1cccn1-c1ccccn1)C2`: the activation is 7.3% (inactive).

Turning to `COc1ccccc1-c1ccnc(-n2ncc(C(=O)NCc3cccnc3)c2C)n1`, the activation is 8.95% (inactive).

Take `O=S1(=O)CCOCCCN1Cc1cccc(F)c1`: the activation is -1.25% (inactive).

On to `Cn1c2c(c(=O)c3ccccc31)C[C@@H](O)C(C)(C)O2`, for which the activation was -9.21% (inactive).

With `C[C@]12CC[C@@H]3c4ccc(OC(=O)c5ccccc5)cc4CC[C@H]3[C@@H]1CC[C@@H]2O`, the activation was -2.11% (inactive).

For the compound `Cc1c(C(=O)NCCCc2ccncc2)cnn1-c1nccc(-c2ccccc2F)n1`, the activation was -21.1% (inactive).

With `N[C@@H](Cn1cc(I)c(=O)n(Cc2ccc(C(=O)O)cc2)c1=O)C(=O)O`, the activation is 2.18% (inactive).

With `Cc1cc(=O)oc2c(O)c(O)ccc12`, the activation was -5.12% (inactive).

Consider `CC(=O)c1ccc(F)c(-c2cc(C)cc3c2OC(CNC(=O)C[C@@H]2C[C@@H](C)NC(=S)N2)C3)c1` (stereo not given in full), for which the activation was -13.4% (inactive).

`Cc1cccnc1-c1cccc2c1OC(CNC(=O)C(=O)c1ccccc1)C2` (stereo not given): the activation was -7.04% (inactive).

Consider `O=C(O)c1cccc(/C=C2/C[C@@H]3[C@@H](/C=C/[C@@H](O)C4CCCCC4)[C@H](O)C[C@@H]3O2)c1`, for which the activation was 15.9% (inactive).

With `C[N+]1(Cc2ccccc2)CCC(C(=O)OCC2CCCC2)CC1` (stereo not given), the activation is -12.2% (inactive).

As for `C[N+](C)(CCOc1ccccc1)Cc1cccs1`, the activation is -2.61% (inactive).

Take `Cc1oc(-c2ccccc2NC(=O)c2ccccc2)nc1CNC(=O)C1CC(=O)OC12CCCCC2` (stereo not given): the activation was -5.24% (inactive).

As for `COc1cccc(Nc2ncc3nc(C)c(=O)n(-c4ccccc4)c3n2)c1`, the activation was -17% (inactive).

In the case of `CCOC(=O)Nc1ccc(NCc2ccc(F)cc2)nc1N`, the Potency was 112 µM (active).

For the compound `O=c1[nH]c(=O)n(C2CC(O)C(CO)O2)cc1F` (stereo not given), the activation was -6.18% (inactive).

Regarding `COC(=O)C1N[C@@H]([C@@H](NC(=O)COc2ccccc2)C(=O)Nc2ccc(OC)cc2)SC1(C)C` (stereo not given in full), the activation was -24.1% (inactive).

`CCCCCCC[n+]1ccc(/C=C/c2c(C)[nH]c3ccccc23)cc1`: the Potency is 25.1 µM (active).

Turning to `CN(C)c1ncnc2ccc(-c3cccc(C#N)c3)cc12`, the activation is -0.384% (inactive).

As to `CC(C)C[C@@H](CSc1ccccc1)N1CCN(C)CCC1=O`, the activation is -9.44% (inactive).

For the compound `O=C(O)c1ccc2nc(-c3ccccc3)c(-c3ccccc3)nc2c1`, the activation was 11.6% (inactive).

For `OC(C1=C/C(=C\c2ccncc2)c2ccccc21)c1ccncc1` (stereo not given), the activation is -21.2% (inactive).

Regarding `CC[C@@H]1[C@H]2CCCC(=O)N3CC[C@@H](C[C@H]1O)[C@@H]23`, the activation was -8.94% (inactive).

In the case of `COc1cc2c(cc1OC)C(=O)N(C)CC2`, the activation is -9.91% (inactive).

As to `COCC(=O)N1CCC[C@@]2(CCN(c3ccccn3)C2)C1`, the activation is -5.3% (inactive).

`CN1CCN(c2ncc3nc(-c4cn(C)c5ccccc45)c(=O)n(Cc4cccs4)c3n2)CC1`: the activation is -4.2% (inactive).

With `COc1ccc(-c2nc3cnc(OC)nc3n(C[C@H]3CCCO3)c2=O)cc1`, the activation is -6.48% (inactive).

On to `CC[C@@]1(O)C(=O)OCc2c1cc1n(c2=O)Cc2cc3cc(O)ccc3nc2-1`, for which the activation was -2.34% (inactive) and 12.4% (inactive).

As to `CC(=O)[C@]1(O)Cc2c(O)c3c(c(O)c2[C@@H](O[C@H]2C[C@H](N)[C@H](O)[C@H](C)O2)C1)C(=O)c1ccccc1C3=O`, the Potency was 100 µM (active).

Turning to `CCN(CC)CCCC(C)Nc1c2ccc(Cl)cc2nc2ccc(OC)cc12` (stereo not given), the Potency is 89.1 µM (active).

In the case of `Cc1cc2c(c(-c3cnccn3)c1)OC(CNC(=O)c1ccc(-n3nc(C)cc3C)cc1)C2` (stereo not given), the activation was -7.18% (inactive).

Turning to `C[C@]12CCC(=O)C=C1CCC1C3CC[C@](O)(C(=O)CO)[C@@]3(C)CC3OC312` (stereo not given in full), the activation was -18.8% (inactive).

Consider `CC(=O)[C@]1(O)Cc2c(O)c3c(c(O)c2[C@@H](O[C@H]2C[C@H](N)[C@H](O)[C@H](C)O2)C1)C(=O)c1c(O)cccc1C3=O`, for which the Potency is 100 µM (active).

Turning to `CC1CN(c2cc3c(cc2F)c(=O)c(C(=O)O)cn3-c2ccc(F)cc2F)CCN1` (stereo not given), the activation was -22.2% (inactive).

For the compound `O=C(c1cn(C2CCCN(Cc3cc(Cl)ccc3O)C2)nn1)N1CCCCC1` (stereo not given), the activation is -0.543% (inactive).

Turning to `N#CCCn1c(=O)c(-c2cccs2)nc2cnc(Nc3ccccc3)nc21`, the activation was -2.03% (inactive).

For `COc1ccc2[nH]cc(CCNc3nc(-c4c(C)noc4C)nc4ccccc34)c2c1`, the activation was 6.86% (inactive).

For `CCn1c(C)nc2cc(NS(=O)(=O)c3ccccc3)cc(C(=O)N3C[C@@H](C)O[C@@H](C)C3)c21`, the activation is -0.794% (inactive).

In the case of `COc1ccccc1CCNc1ncnc2sc(C(=O)N3CCCC3)c(C)c12`, the activation was -2.93% (inactive).

In the case of `CN(C)CCc1c[nH]c2ccc(C[C@H]3COC(=O)N3)cc12`, the Potency is 126 µM (active).

Turning to `COc1cccc(CNC(=O)c2c(OC)cc(=O)n3c2CCN(C(=O)c2csc(C)n2)CC3)c1`, the activation is 1.41% (inactive).

Take `C[C@@H](N)CCCP(=O)(O)O`: the activation was -1.34% (inactive).

With `COC(=O)C1CCN(Cc2ccc3c(c2)CN(C(=O)c2ccc(-n4cnnn4)cc2)CCO3)CC1`, the activation is -3.06% (inactive).

As to `CN(C)Cc1ccccc1-c1cncnc1NCc1ccccc1`, the activation is -18.5% (inactive).

Regarding `COc1cccc2c1C(=O)c1c(O)c3c(c(O)c1C2=O)C[C@@](O)(C(=O)CO)C[C@@H]3O[C@H]1C[C@H](N)[C@H](O[C@@H]2CCCCO2)[C@H](C)O1`, the activation is 1.58% (inactive).

As to `CCNc1ncc2nc(-c3cccc(C#N)c3)c(=O)n(Cc3cccc(OC)c3)c2n1`, the activation was 3.97% (inactive).

For the compound `O=c1c(-c2ccc(F)c(F)c2)nc2cncnc2n1Cc1ccccc1`, the activation was -20.1% (inactive).

For the compound `Cn1c(C(c2cc3ccccc3n2C)c2cc3ccccc3n2C)cc2ccccc21`, the activation was 11.4% (inactive).

For `CN(C)CCc1c[nH]c2ccc(CS(=O)(=O)N3CCCC3)cc12`, the activation was -8.07% (inactive).

With `COc1ccccc1CNc1ccnc(-c2ccoc2)n1`, the activation is -10.4% (inactive).

For the compound `Cc1ccc(C(C)CCN2CCOc3ccc(CN4CCOCC4)cc3C2)o1` (stereo not given), the activation was 1.95% (inactive).

As for `COC(=O)C1C(O)CC[C@@H]2CN3CCc4c([nH]c5ccccc45)C3C[C@@H]12` (stereo not given in full), the activation is -7.23% (inactive) and -17.2% (inactive).

As for `COc1cccc(Nc2ncc3nc(-c4cccs4)c(=O)n(-c4ccccc4)c3n2)c1`, the Potency is 50.1 µM (active).

`CC(=O)OCC(=O)[C@@]1(O)CCC2C3CC(C)C4=CC(=O)C=CC4(C)C3C(O)CC21C` (stereo not given in full): the activation was -21.4% (inactive).

As to `CN(C)c1ccc(C(=C2C=CC(=[N+](C)C)C=C2)c2ccccc2)cc1`, the activation is -24.7% (inactive).

As to `CCCCC(=O)OCC(=O)[C@]1(O)Cc2c(O)c3c(c(O)c2[C@@H](O[C@H]2C[C@H](NC(=O)C(F)(F)F)[C@H](O)[C@H](C)O2)C1)C(=O)c1c(OC)cccc1C3=O`, the activation is -1% (inactive).

For `Cc1cnc(CNc2cc(-c3ccc(N(C)C)cc3)ncn2)cn1`, the activation is -19.7% (inactive).

For the compound `FC(F)OC(Cl)C(F)(F)F` (stereo not given), the Potency was 31.6 µM (active).

With `Cc1cc(C)n2nc(C(=O)NCC3Cc4cccc(-c5ccc(S(C)(=O)=O)cc5)c4O3)cc2n1` (stereo not given), the activation is 2.37% (inactive).

Regarding `CC(C)NC(=O)[C@@H]1C[C@@H](Sc2ccccn2)CN1C1CCN(C)CC1`, the activation is -0.85% (inactive).

(Values after PubChem BioAssay AID1645887 (National Center for Advancing Translational Sciences (NCATS), 2021).)
